# Results with a measured potency or affinity are listed apart.
# Key:
# [1] = system: Klebsiella pneumoniae; conditions: Concentration 32 ug.mL-1; ASSAY_TEST Inhibition of Bacterial Growth; detection method Absorption (OD600); MEDIA CAMHB; plate type 384well; NBS; CORNING #3640; time 18 hr
# [2] = system: Candida albicans; conditions: 32 ug/mL
# [3] = system: Cryptococcus neoformans; conditions: Concentration 32 ug.mL-1; ASSAY_TEST Inhibition of Fungal Growth; detection method Resazurin; Absorption (OD600-OD570); plate type 384well; NBS; CORNING #3640
SMILES,Inhibition [1],Inhibition [2],Inhibition [3]
COc1cccc(C2c3c(ccc4ccccc34)OC(=NBr)C2(Br)C#N)c1 (stereo not drawn),33.1%,26.4%,-22.56%
N#CC1=C(N)Oc2c(ccc3ccccc23)C1c1cccc([N+](=O)[O-])c1 (stereo not drawn),11.95%,2.35%,-36.01%
CSC1=NC(=Cc2ccccc2)C(=O)N1C,-0.86%,3.12%,-9.15%
N#Cc1c(Cl)nc(Sc2ccccc2)c(C#N)c1-c1ccccc1,-3.62%,2.71%,-38.87%
COc1ccc(C2c3c(nc4c(c3N)CCCC4)Oc3ccc4ccccc4c32)cc1OC (stereo not drawn),-20.58%,2.65%,0.83%
COc1cccc(C=C2N=C(c3ccccc3)OC2=O)c1OC(C)=O,0.25%,-1.1%,-5.03%
CC1Cc2c(nc3c(c2N)CCCC3)NC1=O (stereo not drawn),17.01%,1.73%,-61.31%
C#CCNc1[nH]c2ccc(O)cc2c1C#N,14.34%,1.86%,-54.9%
Nc1c2c(nc3ccc([N+](=O)[O-])cc13)CCCC2,16.59%,2.09%,-74.97%
Nc1c2c(nc3c1C(c1ccc(O)cc1)c1c(ccc4ccccc14)O3)CCCC2 (stereo not drawn),8.92%,2.15%,-0.6%
Cc1ccc(C(O)SNNc2ncnc3c2cnn3-c2ccccc2)cc1 (stereo not drawn),7.03%,2.59%,-4.5%
COc1ccc2c(c1)cc(CN)n2C,13.36%,2.3%,-4.4%
N#Cc1c(Cl)nc(N2CCCCC2)c(C#N)c1-c1ccccc1,-24.06%,3.22%,-3.56%
COc1ccc(CNNC(=O)c2cc3ccccc3[nH]2)cc1,-6.62%,0.44%,-2.55%
COC(=O)C(=Cc1ccc(OC)cc1)NC(=O)c1ccccc1,13.3%,6.47%,-1.73%
O=C(N/N=C/Cc1ccccc1)c1cc2ccccc2n1Cc1ccccc1,4.61%,1.98%,-1.83%
COC(=O)C1CCN(Cc2ccccc2)CC1,4.25%,4.82%,-2.37%
CCOC(=O)C1=C(C)OC(N)=C(C#N)C1c1ccc([N+](=O)[O-])cc1 (stereo not drawn),12.45%,-0.07%,-64.89%
Cl.OCCCC1CCNCC1,3.57%,1.52%,-1.05%
C#CCN(C)c1nc(Sc2ccccc2)c(C#N)c(-c2ccccc2)c1C#N,17.28%,1.53%,-1.7%
CCOC(=O)CCc1c[nH]c2ccccc12,-13.33%,5.29%,-6.58%
Cn1c(CNNC(=O)Cc2cccc3ccccc23)cc2ccccc21,2.56%,-0.25%,-2.04%
CC1=N/C(=C(\C)c2ccccc2)C(=O)O1,-1.65%,0.7%,-3.17%

SMILES,Inhibition [1],Inhibition [2],Inhibition [3]
COc1ccc(C2c3ccc4ccccc4c3OC(=NBr)C2(Br)C#N)cc1 (stereo not drawn),6.43%,2.22%,-24.77%
CCOc1nc2nc(CCc3ccccc3)ccc2c(-c2ccccc2)c1C#N,1.47%,7.93%,-42.89%
Cc1nn(-c2ccccc2)c2nc(C)n3nc(-c4ccccc4)nc3c12,3.45%,-2.98%,-5.73%
COc1cccc(-c2c(C#N)c(=O)oc3c2ccc2ccccc23)c1,2.22%,24.3%,-2.58%
CC#CCN(Cc1ccccc1)c1nc(N)c(C#N)c(-c2ccccc2)c1C#N,-4.62%,3.12%,-26%
CC(C)CC(C)NNC(=O)c1cc2ccccc2[nH]1 (stereo not drawn),-2.7%,-0.37%,-6.14%
CC(=O)/C=C/C1CCN(Cc2ccccc2)CC1,7.64%,0.43%,-60.96%
N#Cc1cc(C#N)c(N2CCCC2)nc1N1CCCC1,22.43%,-0.31%,-5.24%
C/C(Cc1ccccc1)=N\NC(=O)c1c[nH]c2ccccc12,-16.37%,5.16%,2.61%
CCOC(=O)C1=C(C)OC(N)=C(C#N)C1c1ccccc1OC (stereo not drawn),15.52%,23.3%,-0.68%
Cc1nc2c(cc1C#N)c(N)nn2C,19.03%,3.97%,-10.85%
C=C1CN(C)c2c(C#N)c(-c3ccccc3)c(C#N)c(=N)n21,8.43%,-0.24%,-51.34%
COc1ccc(C2C(C#N)=C(N)Oc3ccc4ccccc4c32)cc1OC (stereo not drawn),12.8%,5.6%,-62.6%
Nc1c2c(nc3nc4ccccc4nc13)CCCC2,-2.37%,2.21%,-107.03%
COc1cccc(C2C(C#N)=C(N)Oc3c2ccc2ccccc32)c1 (stereo not drawn),8.5%,3.73%,-38.21%
COc1ccc2c(c1)cc(C(=O)Nc1ccccc1)n2C,8.32%,2.05%,-38.47%
Cl.OCC1CCN(Cc2ccccc2)CC1,15.06%,1.47%,-2.26%
Cl.N#Cc1c(Cl)nc(N)nc1NCCO,6.6%,1.9%,8.33%
Cn1ccnc1C1C2=C(CC(C)(C)CC2=O)Oc2nc3c(c(N)c21)CCC3 (stereo not drawn),9.18%,-1.44%,-62.95%
CN(C)c1nc2nc3c(c(N)c2c(-c2ccccc2)c1C#N)CCCC3,5.15%,1.47%,-62.72%
CCOC(=O)C1=C(C)Oc2nc3c(c(N)c2C1c1ccccc1OC)CCC3 (stereo not drawn),16.69%,-0.7%,-2.56%
CNN=C1N=C(SCc2ccccc2)SC1=O,8.63%,-0.64%,-3.27%
O=C(N/N=C/c1ccc([N+](=O)[O-])cc1)c1cc2ccccc2[nH]1,7.41%,0.87%,-3.37%
